Giardia killer: kills Giardia lamblia; 0.15% of 340,000 active; activity change, % at 7.66 µM, hits read low; AID 540267; Giardia lamblia trophozoite viability; in the data active = activity change below about -80%; inconclusive = between about -30% and that limit;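 also: parasites exposed to compound for two days anaerobically before the ATP read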
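Trophozoites 100 cells/well + cpd; 48 hrs, 37 deg C, anaerobic. ATPLite 1-Step added, 15-30 min RT, luminescence read (ATP-based viability).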
SW480 rereplic: induces DNA re-replication in SW480 colon adenocarcinoma cells; SW480 DNA re-replication, Hoechst DNA content imaging, 48 h; Potency, µM (top dose mostly 46.1 µM), most hits filed as activators; 1.8% of 340,000 active; AID 624297; also: nearly all actives have a fitted effect of over 55% in size
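Per well, 250 cells were exposed to pinned compound for 48 hr. Nuclear DNA was visualised with Hoechst (40 min, 37 C) and total object intensity recorded by fluorescence scanning.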
Vif-APOBEC3G blk: blocks the Vif interaction with human APOBEC3G. HeLa A3G-eYFP + Vif (tagged APOBEC3G with the HIV-1 protein that degrades it), YFP fluorescence, overnight. 0.076% of 410,000 active. Potency, µM (highest dose often 46.1 µM), actives largely listed as inhibitors; also: nearly all actives have a fitted effect of over 60% in size
Target sequence (Q9HC16 whole entry, looked up): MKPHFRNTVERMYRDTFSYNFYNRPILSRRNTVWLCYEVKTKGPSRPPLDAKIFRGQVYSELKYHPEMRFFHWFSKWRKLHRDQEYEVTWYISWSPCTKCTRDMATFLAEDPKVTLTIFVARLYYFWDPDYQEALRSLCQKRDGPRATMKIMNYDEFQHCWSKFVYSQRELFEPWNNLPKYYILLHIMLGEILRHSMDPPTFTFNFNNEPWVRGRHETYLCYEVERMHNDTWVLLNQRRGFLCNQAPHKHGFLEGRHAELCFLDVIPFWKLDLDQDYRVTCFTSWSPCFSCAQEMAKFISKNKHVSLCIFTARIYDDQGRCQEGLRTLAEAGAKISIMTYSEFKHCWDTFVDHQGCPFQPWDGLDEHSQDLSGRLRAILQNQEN
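Read-out is eYFP fluorescence (Ex 488/Em 500-530) from Vif-expressing HeLa A3G-eYFP cells; more signal means A3G escaped Vif-mediated degradation. Cells plated overnight, compound pinned in, incubated overnight at 37 deg C.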
Vif-APOBEC3F blk: Vif-A3F binding inhibition. AID 602313. Potency, µM (titrated, usually from 46.1 µM). HeLa A3F-eYFP + Vif (tagged APOBEC3F with the HIV-1 protein that degrades it), YFP fluorescence increase. 0.2% of 390,000 active; also: nearly all actives have a fitted effect of over 65% in size
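Fluorescence increase (Ex 488/Em 500-530) after overnight compound treatment at 37 deg C flags inhibition of Vif-driven A3F-eYFP loss in stable HeLa A3F-eYFP/Vif cells seeded overnight beforehand.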
MCF10A rereplic: inducers of DNA re-replication in MCF 10A breast cells | MCF 10A DNA re-replication, Hoechst nuclear intensity, 48 h | Potency, µM (doses to about 46.1 µM), usual class: activators | 2.9% of 350,000 active | AID 624296; also: nearly all actives have a fitted effect of over 50% in size
IL-1B inflam inh: inflammasome signaling inhibition, IL-1 beta readout | activity change, % at 57.5 µM | THP-1 LPS/ATP IL-1B secretion, AlphaLISA, 16 h; stronger effect = lower value | 4.7% of 360,000 active; in the data active = activity change below about -50%; inconclusive = mostly about -30% to -49%
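THP-1 cells pretreated 1 hr with compounds (up to 57.5 uM final), then stimulated with LPS (250 ng/mL final) plus ATP (1.25 mM final); secreted IL-1B measured by AlphaLISA after 16 hr, decreased signal indicating inhibition.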
Each line names hits and unclear results; the compound was inactive in the other large screens. This is a sample that favours compounds with a hit; in the whole collection about 6.9% have one here. Unless noted, calls follow the shape of the dose curve; as a rule, active = well fitted curve in the direction sought with a large enough effect; inconclusive = small, poorly fitted or top-dose-only effect, or another doubt; inactive = no such curve, though single readings can be large; an effect the other way counts as inactive or inconclusive.

Cc1ccc2[nH]cc(CCNC(=O)Nc3ccccc3)c2c1	none
N#CCC(=O)N/N=C/c1cn(Cc2cccc3ccccc23)c2ccccc12	SW480 rereplic 15µM, Vif-APOBEC3G blk inconclusive, MCF10A rereplic 5.2µM
NS(=O)(=O)c1ccc(NC(=S)N2CCN(Cc3ccc(Cl)c(Cl)c3)CC2)cc1	MCF10A rereplic inconclusive, IL-1B inflam inh -72.3
O=C(N/N=C/c1cc2c(cc1Cl)OCO2)c1cc(-c2ccccc2)n[nH]1	MCF10A rereplic inconclusive, IL-1B inflam inh inconclusive
COc1cc(OC)c(/C=C/c2cc3c4ccccc4ccc3[n+](C)c2)c(OC)c1	none (no result: Giardia killer, SW480 rereplic, Vif-APOBEC3F blk, MCF10A rereplic, IL-1B inflam inh)
CCOc1ccc(-n2c(=O)c3c4c(sc3n(CC(=O)NC(C)CC)c2=O)CCC4)cc1 (centres undefined)	none (no result: Giardia killer, SW480 rereplic, MCF10A rereplic, IL-1B inflam inh)
CC1CCCCN1c1ncnc(N)c1[N+](=O)[O-] (centres undefined)	IL-1B inflam inh -78
O=C(Nc1ccc(F)cc1)c1cccn1-c1nnc(N2CCCCC2)s1	none (no result: Giardia killer, SW480 rereplic, MCF10A rereplic, IL-1B inflam inh)
Cc1ccccc1-c1nn(-c2ccc(F)cc2F)cc1CNCCN(C)C	IL-1B inflam inh inconclusive
O=c1[nH]nc(SCCS(=O)(=O)c2ccc(F)cc2)n1-c1ccccc1	MCF10A rereplic 23µM, IL-1B inflam inh -88
O=C(Nc1cc(F)ccc1F)N1CCN(c2ccnc3cc(Cl)ccc23)CC1	IL-1B inflam inh inconclusive
Cc1ccc2nc(/C(C#N)=C\c3ccc([N+](=O)[O-])o3)[nH]c2c1	SW480 rereplic inconclusive, Vif-APOBEC3G blk 6.3µM, Vif-APOBEC3F blk inconclusive, MCF10A rereplic 9.2µM, IL-1B inflam inh -101
CCn1nc(NC(=O)CC(C)C)c2cc3cccc(C)c3nc21	SW480 rereplic 21µM, MCF10A rereplic 9.2µM
Clc1ccc(/C=N/NC2=Nc3cccc4cccc2c34)cc1	Vif-APOBEC3G blk inconclusive, Vif-APOBEC3F blk 13µM, MCF10A rereplic inconclusive
COc1ccc(CN(Cc2ccccc2)C(=O)c2ccncc2)cc1COc1ccc(NC(C)=O)cc1	none (no result: SW480 rereplic, Vif-APOBEC3G blk, Vif-APOBEC3F blk, MCF10A rereplic, IL-1B inflam inh)
CCOc1ccc(-c2nonc2NC(=O)COc2ccccc2)cc1	none (no result: Giardia killer, SW480 rereplic, MCF10A rereplic, IL-1B inflam inh)
O=C(O)C(=Cc1ccnc2ccccc12)C(=O)O	none (no result: Giardia killer, SW480 rereplic, MCF10A rereplic)
CC(OC(=O)c1snc(C(=O)NC2CCCCC2)c1N)C(=O)NC1CCCCC1 (centres undefined)	SW480 rereplic inconclusive, MCF10A rereplic 21µM
Cc1cnc(C(=O)O)c[n+]1[O-]	none (no result: Giardia killer, Vif-APOBEC3G blk, Vif-APOBEC3F blk, IL-1B inflam inh)
COCCCNC(=O)c1ccc(Cn2c(=O)c3ccccc3n(Cc3c(C)cc(C)cc3C)c2=O)cc1	none (no result: Giardia killer, SW480 rereplic, MCF10A rereplic, IL-1B inflam inh)
CCOC(=O)C1(CCOc2ccccc2)CCN(Cc2ccccc2O)CC1	none
N#Cc1nc(-c2cccc3ccccc23)oc1NCCN1CCOCC1	SW480 rereplic inconclusive, MCF10A rereplic 16µM
COc1ccc(NC(=O)c2ccc3c(c2)n(C)c(=O)n3C)cc1	MCF10A rereplic inconclusive, IL-1B inflam inh -56.3
COc1ccc(N2CCN(c3oc(-c4ccc(OC)c(OC)c4)nc3C#N)CC2)cc1	none
Cc1ccc(C)c(S(=O)(=O)c2nnn3c2nc(NC(C)C)c2sccc23)c1	none (no result: Giardia killer, SW480 rereplic, MCF10A rereplic, IL-1B inflam inh)
CCOC(=O)C(C)(C)NS(=O)(=O)c1ccc(Cl)c([N+](=O)[O-])c1	MCF10A rereplic inconclusive, IL-1B inflam inh -93
CCc1cccc(N2C(=O)CSC23C(=O)Nc2ccccc23)c1 (centres undefined)	none (no result: Giardia killer, SW480 rereplic, MCF10A rereplic, IL-1B inflam inh)
CCS(=O)(=O)N1CC(=O)N(c2cccc(C)c2C)C(C)(C(=O)NC2CCCCC2)C1 (centres undefined)	none (no result: Giardia killer, SW480 rereplic, MCF10A rereplic, IL-1B inflam inh)
COc1cccc(/C=C2\SC(=S)N(CCC(=O)N3CCCCC3CCO)C2=O)c1 (centres undefined)	SW480 rereplic 18µM, MCF10A rereplic 23µM, IL-1B inflam inh inconclusive
COc1ccc(NC(=O)c2ccco2)cc1NC(=O)COc1ccccc1	IL-1B inflam inh inconclusive
Cn1c(=O)c(=O)n(C)c2cc(N3CCCC3)c(NC(=O)c3ccccc3F)cc21	none (no result: Giardia killer, SW480 rereplic, MCF10A rereplic, IL-1B inflam inh)
